The panel holds about 83,000 compounds, 20% with a hit somewhere; the sample as a whole holds those more often.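 Plates (96-well) were seeded with cells, treated with compound at one concentration, and incubated for 48 hours before percent growth was determined.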 Unmarked numbers belong to inactive results. Active and inactive are the calls of the source. The calls were made as follows: active = growth percent below 10; inactive = the rest.
Key:
Assay in all cases: NCI-60 one-dose screen, 48 h (100 = growth as untreated, 0 = no growth, -100 = all killed)
Details in all cases: 10 µM unless noted
[1] = system: NCI-H23 lung
[2] = system: NCI-H226 lung
[3] = system: NCI-H322M lung
[4] = system: HOP-62 NSCLC
[5] = system: NCI-H460 lung
[6] = system: HOP-92 NSCLC
[7] = system: NCI-H522 lung
[8] = system: A549/ATCC NSCLC
[9] = system: 786-0 renal
[10] = system: COLO 205 colon
[11] = system: DU-145 prostate
[12] = system: K-562 leukemia
[13] = system: MALME-3M melanoma
[14] = system: MDA-MB-231 breast
[15] = system: RXF 393 renal
[16] = system: SF-268 CNS
[17] = system: SF-295 CNS
[18] = system: SF-539 CNS
[19] = system: UACC-257 melanoma
[20] = system: M14 melanoma

Compound	growth [1]	growth [2]	growth [3]	growth [4]	growth [5]	growth [6]	growth [7]	growth [8]	growth [9]	growth [10]	growth [11]	growth [12]	growth [13]	growth [14]	growth [15]	growth [16]	growth [17]	growth [18]	growth [19]	growth [20]
C=C(C)[C@@H]1CC[C@]2(CO)CC[C@]3(C)[C@H](CC[C@@H]4[C@@](C)(CCCN)[C@H](C(=C)C)CC[C@]43C)[C@@H]12	-70.1% (active)	13.1%	-53.9% (active)	-62.8% (active)	-93.8% (active)	-41% (active)	-48.6% (active)	-68.8% (active)	-98.5% (active)	-58% (active)	-44.8% (active)	-5.14% (active)	-94.7% (active)	-96.3% (active)	-85.3% (active)	-41.9% (active)	-75.5% (active)	-97.1% (active)	-78.9% (active)	-74.9% (active)
O=C(C1=Cc2cc3ccccc3n2Cc2cnnn21)c1ccc(F)cc1	98.9%	98.8%	99.1%	109%	106%	102%	91.3%	96.3%	99.1%	117%	97.7%	87.4%	101%	105%	103%	100%	97.8%	101%	107%	107%
C/C(=C(\c1ccc(OCCN2CCCCCC2)cc1)c1ccc(OC(=O)c2ccccc2)cc1)c1ccc(Cl)cc1	46.7%	87.5%	71.7%	71.7%	3.62% (active)	56.2%	51%	39.1%	21.8%	4.38% (active)	66.1%	-4.61% (active)	17.3%	51.1%	19%	43.1%	44.4%	58.5%	-7.06% (active)	0.53% (active)
O=C(NC1CCC(Br)CC1)C1CCCC(S(=O)(=O)NC2CCCCC2)C1 (stereo not given)	-3.95% [25 µM] (active)	19.7% [25 µM]	41.9% [25 µM]	13.8% [25 µM]	14.1% [25 µM]	-15.2% [25 µM] (active)	-3.79% [25 µM] (active)	10.4% [25 µM]	36% [25 µM]	13% [25 µM]	29.9% [25 µM]	8.64% [25 µM] (active)	19.5% [25 µM]	36.1% [25 µM]	37.2% [25 µM]	20.8% [25 µM]	-4.06% [25 µM] (active)	28.8% [25 µM]	-6.91% [25 µM] (active)	22.1% [25 µM]
O=C1CCCC1[n+]1ccccc1 (stereo not given)	108%	105%	93.6%	80.8%	111%	97.4%	62.1%	72.3%	82.2%	86.1%	105%	108%	89.9%	105%	121%	95.2%	95.1%	82.6%	79.2%	95%
CC(C)(C)c1ccc(C(=O)N/N=C/c2ccc(O)cc2O)cc1	19.1%	12.1%	26.8%	17.9%	0.52% (active)	33.6%	33.4%	11.8%	19.7%	14.7%	24.5%	14.2%	11.9%	35.1%	-4% (active)	19.9%	16.6%	11.2%	3.68% (active)	-10.3% (active)
O=C1Nc2ccc(Cl)cc2/C1=C/c1ccc[nH]1	66.3%	97.4%	69.4%	95.8%	82.3%	133%	71.4%	90.3%	108%	126%	83.6%	100%	99.1%	40.7%	74%	96.4%	109%	88.6%	118%	78.4%
C=C[C@@]1(C)CC(=O)[C@@H](C(C)(C)c2cn(C)c3ccc(Br)cc23)C[C@@H]1O[Si](C)(C)C(C)(C)C	98.3%	83.9%	101%	111%	101%	83.6%	94.4%	102%	97.4%	104%	95.4%	104%	92.2%	96.6%	108%	96.5%	103%	97.3%	103%	91.7%
N#Cc1c(-c2ccccc2)cc(-c2ccccc2)n(CCCCC(=O)NO)c1=O	25.8%	9.98% (active)	92.2%	21.1%	73%	15.7%	19.3%	41.7%	7% (active)	43.3%	20.2%	6.77% (active)	11.5%	25.6%	-16.5% (active)	43%	1.64% (active)	24.3%	35.8%	19.1%
O=C(/C=C/C12c3ccccc3C(c3ccccc31)C1C(=O)NC(=O)C12)c1ccc(Cl)cc1Cl (stereo not given)	32.9%	78.7%	41.4%	21%	8.61% (active)	37.6%	9.1% (active)	37.4%	19.1%	-8.3% (active)	23%	7.41% (active)	48.2%	19.3%	-4.59% (active)	33.3%	40.8%	39.4%	41%	24.4%
C=C(C)[C@@H]1CC[C@]2(C)[C@H](C=CC3=C4C[C@@](C)(CO)CC[C@]4(C)CC[C@]32C)[C@@]1(C)CCCN	-37.1% (active)	90.8%	-14.3% (active)	-54.9% (active)	-86.2% (active)	-52.9% (active)	-43.1% (active)	-62.2% (active)	-97.3% (active)	-64.4% (active)	-72.7% (active)	0.273% (active)	-45.2% (active)	-75.7% (active)	-69.5% (active)	-55.8% (active)	73.3%	-90% (active)	-60.4% (active)	-66.2% (active)
CCOC(=O)c1[nH]cc2c1CCc1sc(Nc3ccccn3)nc1-2	66.7%	57.2%	96%	92.3%	85.9%	56.3%	66.2%	70.2%	98.7%	93.7%	74.4%	59.5%	108%	82.3%	86.2%	89.4%	86.5%	101%	73.8%	86.3%
OC1(c2ccccc2)c2ccccc2N(c2ccccc2)c2ccc(Cl)cc21 (stereo not given)	-49.4% (active)	-80.7% (active)	-90.3% (active)	-91.7% (active)	-48.4% (active)	-76.8% (active)	-86.8% (active)	-12.5% (active)	-94.6% (active)	-85.7% (active)	-90.6% (active)	-11.4% (active)	-93.1% (active)	-77% (active)	-83% (active)	-72.4% (active)	-57.6% (active)	-82.6% (active)	-58.8% (active)	-79.5% (active)
FC(F)(F)c1[nH]ncc1-c1nc2ccc3[nH]ncc3c2c2c1CCCC2	7.15% (active)	10.1%	3.13% (active)	1.07% (active)	5.86% (active)	31.2%	-16.9% (active)	0.818% (active)	-23.8% (active)	-8.58% (active)	6.89% (active)	18.7%	8.51% (active)	14.5%	-62.9% (active)	8.87% (active)	24.3%	-35.1% (active)	17.6%	12.5%
O=c1oc2c(cc1-c1ccccc1)c[n+]([O-])c1ccccc21	101%	93.5%	104%	99.2%	98%	86.4%	98.9%	98%	90.3%	102%	103%	92.6%	97.7%	91.8%	94.6%	107%	101%	101%	100%	103%
Cc1ccc2nc(-c3ccc(C(=O)N/N=C/c4ccc([N+](=O)[O-])cc4)cc3)[nH]c2c1	101%	104%	104%	108%	102%	91.9%	95.1%	106%	97.6%	108%	103%	101%	92.2%	97.3%	104%	101%	111%	97.5%	108%	102%
